From article PMC5540273 (PLoS ONE, 2017)

Test system: EPHA6
Conditions: concentration: 1 μM, replicates: in singlicate; n = 1
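Note: KINOMEscan kinase panel screen.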

SMILES | %Inh [%]
COc1cc2c(cc1OCCN1CCNCC1)ncc1c3ccc(C#N)cc3[nH]c21 | 0
CN(c1ccc(NC(=O)Nc2cc(C(F)(F)F)ccc2F)cc1)c1ccnc(Nc2ccc(S(N)(=O)=O)cc2)n1 [GW809893] | 98.5
COc1ccc(Nc2nccc(N3CCC(NC(=O)Nc4cccc(OC)c4)C3)n2)cc1 (stereo not shown) [GSK1379742] | 8
COc1cccc(-c2ccc3c(NC(=O)C4CC4)n[nH]c3n2)c1 [SB-710903] | 23
CNC(=O)c1ccccc1Nc1nc(Nc2ccc(N3CCOCC3)cc2)ncc1Cl.Cl [GSK1576028] | 65
O=C(NC1CCN(c2ccnc(Nc3ccc(F)cc3)n2)C1)c1cc2ccccc2s1 (stereo not shown) [GSK1379716] | 10
O=C(Nc1cccc(Oc2ccc3nc(NC(=O)C4CC4)cn3n2)c1)c1ccccc1C(F)(F)F | 16
Cl.c1ccc(-c2ccc3c(Nc4ccc5[nH]ncc5c4)ccnc3c2)nc1 [GW440137] | 28
Cl.Cl.NCC(NC(=O)c1cc(-c2ccccc2)c(-c2ccnc3[nH]ccc23)s1)c1ccccc1 (stereo not shown) [GSK1321561] | 34
C[C@@H](Oc1cc(-n2cnc3cc(-c4ccnc(NCCS(C)(=O)=O)c4)ccc32)sc1C(N)=O)c1ccccc1Cl [GSK907232] | 23
O=C(Nc1cccc(-c2nn3ccccc3c2-c2ccnc(Nc3cccc(F)c3)n2)c1)c1c(F)ccc(F)c1Cl [GSK357952] | 15
Cc1occc1-c1ncc(OC[C@@H](N)Cc2c[nH]c3ccccc23)cc1-c1ccc2[nH]nc(C)c2c1.O=C(O)C(F)(F)F [GSK682037] | 49
CCc1ccc(-c2ccc3c(c2)-c2c(cnn2C)S(=O)(=O)N3C)cc1 | 0
O=c1[nH]cc(-c2ccc(N3CCOCC3)cc2)c2sc(-c3cn[nH]c3)cc12 [GSK2276055] | 0
Cc1cccc(NC(=O)Nc2ccc(Oc3ncnc4ccn(C)c34)cc2)c1 | 28
CC(C)(C)c1ccc2nccc(Nc3cccc(O)c3)c2c1 [GW856795] | 18
COc1cc(Nc2nccc(-c3c(-c4cccc(NC(=O)c5c(F)cccc5F)c4)nn4ccccc34)n2)cc(OC)c1OC [GSK323521] | 3
CCn1c(-c2nonc2N)nc2c(C#CC(C)(C)O)ncc(OCCCCN)c21.O=C(O)C(F)(F)F.O=C(O)C(F)(F)F [GSK507274] | 20
O=C(Nc1cccc(-c2nn3ncccc3c2-c2ccnc(Nc3ccccc3)n2)c1)c1c(F)cccc1F [GSK198271] | 8

SMILES | %Inh [%]
Cn1cc(-c2ccc3c(c2)CCN3C(=O)Cc2cccc(Cl)c2)c2c(N)ncnc21 [GSK2606590] | 17
CN1CCN(Cc2cccc(-c3ccc4c(Nc5ccc(Oc6ccccc6)cc5)ccnc4c3)c2)CC1 [GW578342] | 7
Oc1cc(Nc2ccnc3cc(I)ccc23)ccc1F [GW552771] | 29
CCCCc1nn2ncccc2c1-c1ccnc(Nc2ccc(N3CCN(C)CC3)cc2)n1 [GW684941] | 40
O=C(Nc1n[nH]c2cc(-c3ccoc3)ccc12)C1CC1 [SB-738481] | 9
COc1cccc(C2=C(Nc3ccc(Cl)c(C(=O)O)c3)C(=O)NC2=O)c1 [SB-390769] | 2
CCS(=O)(=O)c1ccc(OC)c(Nc2nccc(-c3c(-c4cccc(NC(=O)c5c(F)cccc5F)c4)nn4ncccc34)n2)c1 [GSK326180] | 100
Nc1ncc(-c2cccnc2)c2scc(-c3ccc4c(c3)CCN4C(=O)Cc3ccccc3)c12 [GSK683281] | 11
Cc1ccc(C(=O)N2CC[C@@H](O)C2)cc1-n1c(C)cc(OCc2ccc(F)cc2F)c(Br)c1=O | 0
CC(=O)Nc1nc2cnc(Nc3cc(NC(=O)c4cccc(C5(C#N)CC5)c4Cl)ccc3C)nc2s1 | 56
COc1cc(Nc2nccc(N3CCC(NC(=O)c4cc5ccccc5s4)C3)n2)cc(OC)c1OC (stereo not shown) [GSK1379760] | 5
Cc1ccc(C(=O)Nc2ccc(Nc3ccnc4cc(-c5nccs5)ccc34)cc2O)cc1.Cl [GW494702] | 15
Cc1ccc(C)c(NC(=O)NC2CCN(c3ccnc(Nc4ccc(F)cc4)n3)C2)c1 (stereo not shown) [GSK1379720] | 0
CN(C)S(=O)(=O)c1cc(-c2ccc3nccc(-c4cccc(S(N)(=O)=O)c4)c3c2)cnc1N [GSK1669921] | 18
COc1cccc(NC(=O)NC2CCN(c3ccnc(Nc4cc(OC)c(OC)c(OC)c4)n3)C2)c1 (stereo not shown) [GSK1379763] | 0
Fc1ccc(-c2ncn(C3CCNCC3)c2-c2ccnc(Oc3ccc(-c4ccccc4)cc3)n2)cc1 [SB-245391] | 17
Cn1cc(-c2[nH]c3cc(NC(=O)[C@H](N)C4CCCCC4)cc4c3c2C=NNC4=O)cn1 | 14
Cl.Cl.NCC(NCc1ccc(-c2ccnc3[nH]ccc23)s1)c1ccccc1 (stereo not shown) [GSK1321565] | 0
